Measured values from PubChem BioAssay AID540256 (National Center for Advancing Translational Sciences (NCATS), 2011).
About 3,700 (1.2%) of roughly 300,000 compounds were called active. Where a call stands in place of a potency, no number is given. Not shown: some 20% with an inconclusive outcome. The call rests on the fitted dose curve; tested in HEK293 cells. Many of the other results were omitted from the sample, so actives are more common in it than they were.

assay: qHTS for Inhibitors of binding or entry into cells for Lassa Virus; settings: Lassa virus pseudotype entry inhibition, cell reporter; series mostly up to 37.9 µM; further: nearly all actives have a fitted effect of over 50% in size
Potency means the concentration at half of the fitted maximal effect.

| Structure (SMILES) | Potency |
| --- | --- |
| COc1ccc(OC)c(Cc2nnc(CCC(=O)NC3CCCC3)o2)c1 | inactive |
| Cn1c(SCC(=O)N2CCCc3ccccc32)nc2ccccc2c1=O | 12.6 µM (active) |
| CN(C)S(=O)(=O)c1cccc(NC(=O)Cc2ccsc2)c1 | 2.82 µM (active) |
| CC(CCc1ccccc1)NC(=O)COC(=O)c1ccc(F)cc1 (centres undefined) | inactive |
| O=C(O)CN1CCN(C(c2ccccc2)c2ccccc2)CC1 | inactive |
| CCNC(=S)N1CCN(c2ncccn2)CC1 | inactive |
| CC(=O)c1ccc(OCCCC(=O)Nc2ccc(C)c(S(=O)(=O)N3CCOCC3)c2)cc1 | inactive |
| Cc1cc(C)nc(NC(=O)C(C)N2C(=O)c3ccccc3C2=O)n1 (centres undefined) | inactive |
| COc1cccc(/C(C)=N/Nc2ncc(Cl)cc2Cl)c1 | inactive |
| O=C(NC(=O)c1ccccc1)NC(=O)c1ccccc1 | inactive |
| CC(C)CC(=O)NC(=S)NCc1ccccc1 | inactive |
| CCCCN1Cc2c(nc3cc(-c4ccccc4)[nH]n3c2=O)C1=O | inactive |
| CCc1cc(C(N)=O)c(NC(=O)c2ccc(OC)cc2)s1 | inactive |
| Cc1ccc(OCCSc2nc3ccc(NC(=O)COc4ccc(C)cc4)cc3s2)cc1 | inactive |
| CC(C)OC(=O)c1ccc(NCc2cc(O)ccc2O)cc1Cl | 10 µM (active) |
| CCOc1ccc(NC(=O)CCc2c(C)nn(-c3ccc(N4CCCC4)nn3)c2C)cc1 | inactive |
| CC(C)CN1CC(C)C(=O)N(c2ccccc2)C1=S (centres undefined) | inactive |
| COc1ccc(Nc2nc(-c3ccccc3)cs2)cc1 | 20.6 µM (active) |
| Cn1nnnc1SCC(=O)N1CCN(C(c2ccccc2)c2ccccc2)CC1 | inactive |
| CCOC(=O)C1(Cc2ccccc2C)CCCN(C(=O)c2ccc(COC)o2)C1 (centres undefined) | inactive |
| CCC(=O)c1cn(CCOc2ccccc2OC)c2ccccc12 | inactive |
| COC(=O)c1cnn(-c2ccc(C(=O)Nc3ccc(OC(F)(F)F)cc3)cc2)c1N | inactive |
| Cc1cccc2cc3c(N)c(C(=O)N4CCCc5ccccc54)sc3nc12 | 2.82 µM (active) |
| O=C(c1ccc(N2CCOCC2)c([N+](=O)[O-])c1)N1CCN(c2ccccc2F)CC1 | inactive |
| CCC(C(=O)NC1CCCC1)N(C(=O)c1snc(C(N)=O)c1N)c1ccc2c(c1)OCCO2 (centres undefined) | inactive |
| COc1ccc(C(=O)NCC(c2ccco2)N2CCc3ccccc32)cc1OC (centres undefined) | inactive |

| Structure (SMILES) | Potency |
| --- | --- |
| O=C(c1ccc(F)cc1)c1c[nH]c(C(=O)NCc2cccnc2)c1 | inactive |
| COc1ccc(CCNS(=O)(=O)c2cc(-c3cc(C)no3)ccc2C)cc1OC | inactive |
| CCOc1ccc(NC(=O)COC(=O)C2CCC(=O)N2)c([N+](=O)[O-])c1 (centres undefined) | inactive |
| NC(=S)NN=C1CCCC(C(F)(F)F)C1 (centres undefined) | inactive |
| Cc1ccc(C)c(OCCC(=O)OCC(=O)NC(=O)NCc2ccccc2)c1 | inactive |
| O=C(Cc1ccccc1Cl)N1CCOCC1 | inactive |
| COc1ccc(-c2csc(NC(=O)c3ccc(N4C(=O)CCC4=O)cc3)n2)cc1OC | inactive |
| COC(=O)c1cnc(N2CCN(c3ccccc3OC)CC2)c2ccccc12 | inactive |
| Cc1ccccc1CS(=O)(=O)CC1Nc2ccc(C(=O)NCc3ccc(Cl)cc3)cc2NC1=O (centres undefined) | inactive |
| Cc1cc(C)c2nc3nc(C)cc(C)c3c(N)c2c1 | 12.6 µM (active) |
| CCOc1ccc(CN2CCNC(=O)C2CC(=O)NCCCC2CCCC2)cc1 (centres undefined) | inactive |
| CCOc1cc(C(C(=O)NCC2CCCO2)N(C(=O)Cn2nnc3ccccc32)c2cccc(OC)c2)ccc1O (centres undefined) | inactive |
| Nc1cccnc1Sc1ccccc1 | inactive |
| Cc1ccc(S(=O)(=O)n2oc(=O)c(C3CCCCC3)c2N)cc1 | inactive |
| O=C(COc1ccc2oc3c(c2c1)CCCC3)Nc1ccccn1 | inactive |
| CC(C)(C)OC(=O)N/N=C/c1cn(-c2ccccc2)nc1-c1cccnc1 | inactive |
| O=C(Cc1ccc([N+](=O)[O-])cc1)NCCc1ccc2c(c1)OCO2 | inactive |
| Cc1c(Cl)cccc1NC(=S)NCc1ccc2c(c1)OCO2 | inactive |
| O=C(Cc1c(Cl)cccc1Cl)NC1CC1 | inactive |
| CC(C)c1nc2sc3c(c2c(=O)n1N)CC(C)(C)OC3 | inactive |
| CCOc1ccc(/C=N\NC(=O)c2c(C)nc3cc(C)ccn23)cc1 | inactive |
| CC1(C)N=C(N)NC(Nc2ccc(Cl)cc2)=N1 | inactive |
| O=C(c1c(Cl)nc2sccn12)N1CCCc2ccccc21 | inactive |
| CC1CN(C(=S)SCC(=O)c2ccccc2)CC(C)O1 (centres undefined) | inactive |
| CCn1c(/C=C/c2ccc([N+](=O)[O-])o2)nc2ccccc2c1=O | 3.66 µM (active) |
| N#CCc1c[nH]c2ccc([N+](=O)[O-])cc12 | inactive |

| Structure (SMILES) | Potency |
| --- | --- |
| COc1ccc(/C=C2\SC(=O)N(CCC(=O)NC3CCS(=O)(=O)C3)C2=O)cc1 (centres undefined) | inactive |
| CC(C)(CNC(=O)c1ccc(Cl)c(S(=O)(=O)N2CCc3ccccc3C2)c1)N1CCOCC1 | 11.2 µM (active) |
| Cc1c[n+]([O-])ccc1[N+](=O)[O-] | inactive |
| O=C(O)c1ccc(NN=CC2=C(N3CCOCC3)/C(=C/c3ccccc3)CC2)cc1 | inactive |
| O=C(C1CC(=O)N(C2CCCC2)C1)N1CCN(c2cccc(C(F)(F)F)c2)CC1 (centres undefined) | inactive |
| Cc1c(C(=O)N2CCCc3ccccc32)oc2ccccc12 | inactive |
| Cc1ccc(Nc2nc(CSc3nnc(-c4ccncc4)n3-c3ccccc3C)cs2)cc1 | 8.91 µM (active) |
| CNC(=S)N1CCN(c2ccccn2)CC1 | inactive |
| Cn1c(N)c(C(=O)COC(=O)c2cccc(S(=O)(=O)N3CCOCC3)c2)c(=O)n(C)c1=O | inactive |
| CC1CCCN(CC(=O)Nc2cc(Cl)ccc2Oc2ccccc2)C1 (centres undefined) | inactive |
| CCC1(C)Cc2c(sc3nc4n(c(=O)c23)CCCS4)CO1 (centres undefined) | inactive |
| C/C(=N\NC(=O)c1cc(-c2ccc(O)cc2)nc2ccccc12)c1cccnc1 | inactive |
| COc1cccc2sc(NNC(=O)c3nc4ccccc4s3)nc12 | inactive |
| COc1ccc(C(=O)Nc2ccccc2C(=O)N/N=C/c2ccc(O)c(OC)c2)cc1 | 0.355 µM (active) |
| COc1ccc(C(=O)OCc2cc(=O)n3ccsc3n2)cc1F | inactive |
| COc1ccc(NS(=O)(=O)c2ccc(N3CCOCC3)c(NC(=O)/C=C/C(=O)O)c2)cc1 | inactive |
| CC(=O)Oc1cccc(N2C(=O)C3CC=C(Cl)CC3C2=O)c1 (centres undefined) | inactive |
| COc1cc(/C=C2\SC(=S)N(Nc3ncc(C(F)(F)F)cc3Cl)C2=O)cc(OC)c1OC | inactive |
| Cc1ccc(S(=O)(=O)N2CCC(C(=O)N3CCCCCCC3)CC2)cc1 | inactive |
| O=C(c1ccco1)n1nc(-c2ccc(Cl)cc2)nc1NCc1ccccc1 | inactive |
| O=C1NCC(Nc2ccccc2)C(=O)N1 (centres undefined) | inactive |
| CCC1(C)Cc2c(sc3nc(SC)[nH]c(=O)c23)CO1 (centres undefined) | inactive |
| CC(C)(C)C(=O)Nc1cccc(-c2ccc[nH]2)n1 | inactive |
| c1ccc(C(c2ccccc2)N2CCN(Cc3nnnn3C3CCCCC3)CC2)cc1 | 11.6 µM (active) |
| Cc1ccc(S(=O)(=O)NC(=O)Nc2nc(-c3ccc(F)c(F)c3)cs2)cc1 | inactive |
| NS(=O)(=O)c1ccc(N=Nc2c(=O)[nH]c3ccc4[nH]cccc4c23)cc1 | 0.628 µM (active) |

| Structure (SMILES) | Potency |
| --- | --- |
| O=C(O)CCCCc1nc2ccccc2s1 | inactive |
| Cc1ccc(CSCC(=O)N(C)CC(=O)Nc2cccc(F)c2)cc1 | inactive |
| O=C1NC(=O)C(CCc2ccccc2)(c2ccccc2)N1 (centres undefined) | inactive |
| O=S(=O)(c1ccc(Br)cc1)c1nc(-c2ccccc2)oc1NCc1cccnc1 | inactive |
| COc1ccc(C/C(N)=N/OC(=O)c2ccco2)cc1OC | inactive |
| O=C(Nc1ccccc1F)c1cc(S(=O)(=O)N2CCCCC2)cs1 | 20.6 µM (active) |
| Cc1cc(=O)[nH]c(SCc2ccc(Cl)cc2)n1 | inactive |
| Cc1cc(=O)[nH]c(N/N=C/c2c(C)nn(-c3ccccc3Cl)c2Cl)n1 | 11.2 µM (active) |
| N#CC1(Nc2ccc(-c3ccc(Cl)cc3)cc2)CCCC1 | inactive |
| O=C(Nc1ccccc1C(=O)Nc1ccncc1)c1ccc([N+](=O)[O-])cc1 | inactive |
| OCc1ccc(-c2ccccc2)c(-c2ccccc2)c1 | inactive |
| CCCC(=O)Nc1ccc(C(=O)N/N=C/c2ccc[nH]2)cc1 | 10 µM (active) |
| COc1ccc(C2NCCCC2c2ccccc2)cc1 (centres undefined) | inactive |
| O=C(Nc1cccc(F)c1)NC1CCCCCCC1 | 12.6 µM (active) |
| CCCCCOC(=O)NCCOC(=O)Nc1ccc(C(=O)OCC)cc1 | 1.03 µM (active) |
| O=C(CN1CCSc2ccccc21)N1CCN(c2ccccc2)CC1 | inactive |
| COC(=O)C(C)Sc1nc2c(c(=O)n(C)c(=O)n2C)n1Cc1cccc(C)c1 (centres undefined) | inactive |
| CCNC(=O)CCc1nc(-c2ccc(C(C)(C)C)cc2)no1 | 11.2 µM (active) |
| Cc1ccc2nc(NC(=O)C3CSC4(C)CCC(=O)N34)sc2c1 (centres undefined) | inactive |
| Cc1ccc(C)c(NC(=O)CN(C)C(=O)COc2ccc3ccccc3c2)c1 | inactive |
| CCCCCCn1c(CN2CCCCC2)nc2c1c(=O)n(C)c(=O)n2C | inactive |
| CC(C)(C)c1ccc(C(=O)NCCn2c(N)c(C#N)c3nc4ccccc4nc32)cc1 | inactive |
| O=C1/C(=C\c2ccc(O)cc2)CCC1CNc1ccc(Cl)cc1 (centres undefined) | inactive |
| CCCCN(CC(=O)Nc1cccc(S(=O)(=O)N2CCCC2)c1)Cc1nc2ccccc2c(=O)[nH]1 | inactive |
| CC(C)(C)c1ccc(Oc2ccc(N)cc2)cc1 | 0.651 µM (active) |
| Cc1ccc(-c2nnc(-c3ccc(NC(=O)c4cccs4)cc3)o2)cc1 | 7.3 µM (active) |
